Results from the OligoGym collection.

target: TMEM130; experiment: pooled miR-30 sensor sort-seq; sequence = guide strand; settings: shRNA
Also: reference of the scale not given here.

Row | Sequence | sensor-assay potency score (higher = more potent)
1 | TTGCTGAGTGGCATTCCGCAGG | -0.984
2 | TTTATTTAGCAACAATGGCAGT | -0.968
3 | TTCAAGGTCACGGTCATCTTTT | -0.705
4 | TTGTCCTTGGCCACCAGGCTGG | -1.04
5 | TATGTGTACAACCTTTAGTTAT | -1.54
6 | TTCTGCTTCACAGCCCTCGTGG | -0.803
7 | TAGTTATGGATTTTTAACCCTT | -0.844
8 | TATTGTCTCAGCCACAGCCCAG | -1.4
9 | TTGGAAGGTCTGAATTAGGGTG | 0.0908

target: TMEM140; experiment: as above; settings: shRNA

Row | Sequence | sensor-assay potency score (higher = more potent)
10 | TATGATGCTCATGAACAGCAGC | -0.769
11 | AAGAGCGTAAAACATCAGGCAG | -0.966
12 | ATGCTCATGAACAGCAGCTGGT | -1.09
13 | TATAGAAGCCGATTCTCAGGTT | 0.501
14 | ATCACGAGGACTATGATGCTCA | -0.61
15 | TGTACTAAGAAGTCACAGGTGC | 0.194
16 | TAGAAGCCGATTCTCAGGTTGG | -0.232
17 | TTATAGAAGCCGATTCTCAGGT | 0.174
18 | ATGAACAGCAGCTGGTCGCGCC | -1.18
19 | TGCTCATGAACAGCAGCTGGTC | -1.48
20 | TGACACTGTAGGGTGCTGGTGT | 0.184
21 | TCTCTCATCACTGTTGCACTGG | 0.0267

target: TMEM147; experiment: as above; settings: shRNA

Row | Sequence | sensor-assay potency score (higher = more potent)
22 | TAATGGACCAGACTGATGTTGG | -0.822
23 | TATCAGGTCTGCCACATCCACG | -1.57
24 | TTATCATCCAGACCTGAGCAGA | -0.978
25 | TTGTACTCGGACAGGCCGCTGC | -1
26 | TCATAGCGTGTTATCATCCAGA | -0.557
27 | TTGTAGGTGATGAAGTAGGGGA | -0.423
28 | TCTGGATGTACTTCCAGTCAAA | -1.49
29 | TAGACCTATCAGGTCTGCCACA | -1.51
30 | TAGAGCTGCCCAACTGCCCAGC | -1.02
31 | TGTGGTACAGATCATAGCGTGT | -0.505
32 | TTGGAGTCTATGCTCATCTGGA | -0.274

target: TMEM156; experiment: as above; settings: shRNA

Row | Sequence | sensor-assay potency score (higher = more potent)
33 | TAGTTTATCGATTTCTCCTTGC | -0.128
34 | TTCCTGAGAAATAAAATCCATG | -1.19
35 | TTTGCTTTCACTTCCATTGATC | -0.423
36 | TAGATTGCAAACACACTTCCAG | 0.703
37 | AATGTGTATACAATCATTCGGG | -0.0136
38 | TACACTGAAGTTAAAGTGCTGA | 0.144
39 | TTAAGAGAACAGATGTAGGTTT | 0.112
40 | TTTGTCTCTATGACTCTGCCAC | -0.207
